Nine compounds from PubChem BioAssay (NCATS) can be followed below.

Inconclusive results are not listed. A number with no mark means an inactive call. Activity calls are given as the source filed them. The call rests on the fitted dose curve; in most records, active means well fitted curve in the direction sought with a large enough effect; inconclusive means small, poorly fitted or top-dose-only effect, or another doubt; inactive means no such curve, though single readings can be large; an effect the other way counts as inactive or inconclusive.

A short description of experiment [1]: qHTS of pediatric cancer cell lines to identify multiple opportunities for drug repurposing: Primary screen for Saos-2 cells (AID 1347097). Further: nearly all actives have a fitted effect of over 40% in size. On activity change, negative = cytotoxic: on the % scale 0 is the no-effect control and ±100 the full control effect. In outline:
(§1)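 Readout: CellTiter-Glo luminescence, 48 h treatment. Controls DMSO (neutral) and bortezomib 2.3 µM final (positive). Potency and efficacy taken from primary-screen concentration-response curves.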

A short description of experiment [2]: qHTS of pediatric cancer cell lines to identify multiple opportunities for drug repurposing: Primary screen for SK-N-SH cells (AID 1347098). Further: nearly all actives have a fitted effect of over 65% in size. On activity change, negative = cytotoxic: on the % scale 0 is the no-effect control and ±100 the full control effect. Summed up:
(§2)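 Cells (500-1,000/well) rested 5 h, then received compounds for 48 h; metabolically active cells were measured by CellTiter-Glo luminescence. Final concentrations spanned up to 46 µM (MIPE, 11-point) or 0.59 nM-46 µM (NPC, 8-point) in primary screens, 11-point in follow-ups.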

The nature of experiment [3]: qHTS of pediatric cancer cell lines to identify multiple opportunities for drug repurposing: Primary screen for NB1643 cells (AID 1347099). Further: nearly all actives have a fitted effect of over 50% in size.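 On activity change, negative = cytotoxic: plate controls were DMSO neutral control for no effect and bortezomib positive control for full effect.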 In outline: as §1
Experiment [4] can be described thus: qHTS of pediatric cancer cell lines to identify multiple opportunities for drug repurposing: Primary screen for LAN-5 cells (AID 1347100).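 On activity change, negative = cytotoxic: plate controls were DMSO neutral control for no effect and bortezomib positive control for full effect.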 In outline: (§3)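 Viability after 48 h compound treatment at 37C, 500-1,000 cells/well, read as ATP luminescence with CellTiter-Glo. Primary screens used 11-point (MIPE, 0.78 nM-46 µM) or 8-point (NPC, 0.59 nM-46 µM) final concentrations; follow-up screens used 11-point dilutions.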

Experiment [5] is described as follows: qHTS of pediatric cancer cell lines to identify multiple opportunities for drug repurposing: Primary screen for BT-12 cells (AID 1347101). Further: nearly all actives have a fitted effect of over 25% in size.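 On activity change, negative = cytotoxic: plate controls were DMSO for no effect and bortezomib positive control for full effect.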 In outline: as §2
Experiment [6] is described as follows: qHTS of pediatric cancer cell lines to identify multiple opportunities for drug repurposing: Primary screen for Rh18 cells (AID 1347102). Further: nearly all actives have a fitted effect of over 65% in size. On activity change, negative = cytotoxic: on the % scale 0 is the no-effect control and ±100 the full control effect. Summed up: as §3
The nature of experiment [7]: qHTS of pediatric cancer cell lines to identify multiple opportunities for drug repurposing: Primary screen for OHS-50 cells (AID 1347103). Further: nearly all actives have a fitted effect of over 40% in size.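 On activity change, negative = cytotoxic: plate controls were DMSO neutral control for no effect and bortezomib positive control for full effect.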 Summed up: as §2
Experiment [8] in a line: qHTS of pediatric cancer cell lines to identify multiple opportunities for drug repurposing: Primary screen for RD cells (AID 1347104). Further: nearly all actives have a fitted effect of over 55% in size.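 On activity change, negative = cytotoxic: plate controls were DMSO for no effect and bortezomib for full effect.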 In outline:
as §1

The nature of experiment [9]: qHTS of pediatric cancer cell lines to identify multiple opportunities for drug repurposing: Primary screen for MG 63 (6-TG R) cells (AID 1347105). Further: nearly all actives have a fitted effect of over 50% in size. On activity change, negative = cytotoxic: on the % scale 0 is the no-effect control and ±100 the full control effect. In outline: as §1
The nature of experiment [10]: qHTS of pediatric cancer cell lines to identify multiple opportunities for drug repurposing: Primary screen for control Hh wild type fibroblast cells (AID 1347106). Further: nearly all actives have a fitted effect of over 55% in size.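 On activity change, negative = cytotoxic: series mostly up to about 46 µM; on the % scale 0 is the no-effect control and ±100 the full control effect; a drop in luminescence marks cytotoxicity and a rise apparent proliferation.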 In outline: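 Cells (500-1,000/well) in growth media were settled 5 h at 37 degrees C, then given compounds for 48 h. Viability was read as CellTiter-Glo luminescence. Primary runs used MIPE at 11 points (0.78 nM-46 µM) and NPC at 8 points (0.59 nM-46 µM); follow-ups used 11 points.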

The nature of experiment [11]: qHTS of pediatric cancer cell lines to identify multiple opportunities for drug repurposing: Primary screen for Rh30 cells (AID 1347107). Further: nearly all actives have a fitted effect of over 75% in size. In outline:
as §3

The nature of experiment [12]: qHTS of pediatric cancer cell lines to identify multiple opportunities for drug repurposing: Primary screen for Rh41 cells (AID 1347108). Further: nearly all actives have a fitted effect of over 70% in size.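 On activity change, negative = cytotoxic: series mostly up to about 46 µM; luminescence drop marks cytotoxic hits.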 In outline: as §1
A short description of experiment [13]: qHTS of pediatric cancer cell lines to identify multiple opportunities for drug repurposing: Confirmatory screen for NB1643 cells (AID 1347109). Further: nearly all actives have a fitted effect of over 45% in size. In outline: as §3
Experiment [14] in a line: qHTS of pediatric cancer cell lines to identify multiple opportunities for drug repurposing: Confirmatory screen for BT-12 cells (AID 1347112). Further: nearly all actives have a fitted effect of over 55% in size. Summed up: as §3
The nature of experiment [15]: qHTS of pediatric cancer cell lines to identify multiple opportunities for drug repurposing: Confirmatory screen for DAOY cells (AID 1347114). Further: nearly all actives have a fitted effect of over 65% in size. In outline:
(§4)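 Viability measured as metabolically active cells via CellTiter-Glo luminescence following 48 hours of compound exposure, 11-point dilutions in confirmatory testing. 500-1,000 cells/well plated 5 hours before dosing; controls were DMSO and 2.3 µM bortezomib.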

Experiment [16] can be described thus: qHTS of pediatric cancer cell lines to identify multiple opportunities for drug repurposing: Confirmatory screen for NB-EBc1 cells (AID 1347115). Further: nearly all actives have a fitted effect of over 45% in size. Summed up:
as §3

Experiment [17] in a line: qHTS of pediatric cancer cell lines to identify multiple opportunities for drug repurposing: Confirmatory screen for SJ-GBM2 cells (AID 1347116). Further: nearly all actives have a fitted effect of over 60% in size. In outline:
as §4

The nature of experiment [18]: qHTS of pediatric cancer cell lines to identify multiple opportunities for drug repurposing: Confirmatory screen for A673 cells (AID 1347110). Further: nearly all actives have a fitted effect of over 65% in size. In outline:
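A673 cells seeded at 500-1,000 cells/well, rested 5 h, then dosed; primary MIPE 11-point (0.78 nM to 46 µM), NPC (0.59 nM to 46 µM); confirmatory 11-point. CellTiter-Glo luminescence after 48 h.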

A short description of experiment [19]: qHTS of pediatric cancer cell lines to identify multiple opportunities for drug repurposing: Confirmatory screen for SK-N-MC cells (AID 1347111).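 Further: cells exposed to compound for 48 h before the readout; nearly all actives have a fitted effect of over 70% in size.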 In outline: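 SK-N-MC cells at 500-1,000 cells/well in growth media were pre-incubated 5 h, then exposed to compounds at 11-point dilutions for 48 h at 37 degrees C, 5% CO2. Viability was read as CellTiter-Glo luminescence.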

Experiment [20] in a line: qHTS of pediatric cancer cell lines to identify multiple opportunities for drug repurposing: Confirmatory screen for LAN-5 cells (AID 1347113). Further: nearly all actives have a fitted effect of over 65% in size. In outline:
as §3
Potency means the concentration at half of the fitted maximal effect.

For the compound `CC(NCc1ccc2c(c1)nc(NC(=O)c1ccc(-c3cn[nH]c3)s1)n2CC(C)(C)O)C(C)(C)C` (stereo unspecified), the Potency in experiment [1] is 0.743 µM (active); in [2] it was 0.961 µM (active); in [3] it was 0.372 µM (active); in [4] it was 0.132 µM (active); in experiment [5], 0.968 µM (active); in [6], 1.66 µM (active). The Potency was 0.485 µM (active) in experiment [7]; 1.05 µM (active) in [8]; 2.35 µM (active) in [9]; 2.35 µM (active) in [10]; 14.8 µM (active) in [11]; 0.743 µM (active) in [12]. The Potency in experiment [13] was 0.293 µM (active); in experiment [14], 0.928 µM (active); in [15], 1.47 µM (active); in experiment [16], 0.827 µM (active); in [17] it was 1.04 µM (active).

Take `C=CC(=O)Nc1cc2c(Nc3ccc(F)c(Cl)c3)ncnc2cc1OCCCN1CCOCC1`: the Potency is 5.9 µM (active) in [1]; 2.73 µM (active) in experiment [2]; 23.5 µM (active) in experiment [3]; 6.62 µM (active) in experiment [4]; 21.7 µM (active) in experiment [5]; 8.33 µM (active) in [6]. For the same compound, the Potency in experiment [7] is 7.69 µM (active); in experiment [8], 18.7 µM (active); in experiment [9], 23.5 µM (active); in [11] it was 18.7 µM (active); in [12], 18.7 µM (active). Further, in experiment [10], the Potency result was “inactive”.

For the compound `C=C1C(=CC=C2CCC[C@]3(C)[C@@H]([C@H](C)C=C[C@H](C)C(C)C)CC[C@@H]23)C[C@@H](O)C[C@@H]1O`, the Potency was 2.96 µM (active) in experiment [1]; 1.92 µM (active) in [2]; 0.935 µM (active) in experiment [3]; 0.469 µM (active) in experiment [4]; 2.17 µM (active) in [5]; 0.743 µM (active) in [6]. The Potency in [7] is 0.685 µM (active); in experiment [8] it was 1.66 µM (active); in [9], 5.9 µM (active); in [11], 3.72 µM (active); in [12] it was 0.935 µM (active); in experiment [15], 20.8 µM (active). For the same compound, the Potency in experiment [16] is 4.14 µM (active). Moreover, the Potency result in experiment [10] is “inactive”.

Regarding `O=C1CCC[C@@H]2[C@H]3CCC[N+]4([O-])CCC[C@@H](CN12)[C@@H]34` (stereo partly specified), the Potency result in experiment [1], in [2], in experiment [3], in experiment [4], in experiment [5] and in [6] was “inactive” in each case. For the same compound, the Potency entry in experiment [7], in [8], in [9], in [10], in [11] and in [12] was “inactive” in each case.

As for `c1nc2nc(Nc3ccc(N4CCOCC4)cc3)nc(NC3CCCCC3)c2[nH]1`, the Potency was 4.69 µM (active) in [1]; 4.29 µM (active) in [2]; 1.66 µM (active) in experiment [3]; 0.469 µM (active) in [4]; 21.7 µM (active) in [5]; 9.35 µM (active) in experiment [6]. Besides, the Potency in [7] was 2.17 µM (active); in [8], 13.2 µM (active); in experiment [9], 11.8 µM (active); in experiment [11], 11.8 µM (active); in experiment [12], 5.9 µM (active). Moreover, in experiment [10], the Potency result is “inactive”.

`Cc1cc(Nc2cc(N3CCN(C)CC3)nc(Sc3ccc(NC(=O)C4CC4)cc3)n2)n[nH]1`: the Potency entry in experiment [1] and in experiment [10] was “inactive” in each case. Also, the Potency in experiment [2] was 21.5 µM (active); in experiment [3], 20.9 µM (active); in [4] it was 0.105 µM (active); in [5], 21.7 µM (active); in [6], 16.6 µM (active); in [7], 6.85 µM (active). Also, the Potency in [8] was 18.7 µM (active); in [9], 18.7 µM (active); in [11] it was 18.7 µM (active); in experiment [12] it was 11.8 µM (active); in experiment [13], 4.14 µM (active); in experiment [18], 13.1 µM (active). The Potency in experiment [19] is 0.131 µM (active); in experiment [15], 5.22 µM (active).

Take `O=c1[nH]nc(Sc2ncc([N+](=O)[O-])s2)n1-c1ccc2c(c1)OCCO2`: the Potency in [1] was 10.5 µM (active); in [2], 12.1 µM (active); in experiment [3], 4.69 µM (active); in [4] it was 8.33 µM (active); in experiment [5] it was 17.2 µM (active); in experiment [6], 9.35 µM (active). Moreover, the Potency in experiment [7] is 9.68 µM (active); in experiment [8] it was 13.2 µM (active); in [9], 5.9 µM (active); in experiment [10] it was 14.8 µM (active); in experiment [11], 10.5 µM (active); in experiment [12], 6.62 µM (active). Also, the Potency was 7.37 µM (active) in experiment [13]; 5.85 µM (active) in experiment [19]; 9.27 µM (active) in [14]; 7.37 µM (active) in experiment [20]; 23.3 µM (active) in experiment [15]; 7.37 µM (active) in experiment [16]. In addition, in experiment [17], the Potency is 13.1 µM (active).

For `COc1ccc(CC2c3cc(OC)c(OC)cc3CC[N+]2(C)CCC(=O)OCCCCCOC(=O)CC[N+]2(C)CCc3cc(OC)c(OC)cc3C2Cc2ccc(OC)c(OC)c2)cc1OC` (stereo unspecified), the activity change, negative = cytotoxic in experiment [1] was 4.71% [at 9.22 µM]; in experiment [2], -0.106% [at 11.4 µM]; in experiment [3] it was 1.38% [at 9.22 µM]; in experiment [4], 2.36% [at 9.22 µM]; in [5], 7.29% [at 11.5 µM]; in experiment [6], -3.1% [at 9.22 µM]. Also, the activity change, negative = cytotoxic in experiment [7] is 9.58% [at 11.5 µM]; in experiment [8], 4.63% [at 9.22 µM]; in experiment [9], 0.923% [at 9.22 µM]; in experiment [10] it was -1.39% [at 9.22 µM]; in [11], 18.3% [at 9.22 µM]; in experiment [12], 23.2% [at 9.22 µM].

Regarding `CC(C)c1ccc(Cn2ccc3c4c(N)nc(NC5CC5)nc4ccc32)cc1`, the Potency was 4.69 µM (active) in experiment [1]; 21.5 µM (active) in [2]; 18.7 µM (active) in experiment [3]; 18.7 µM (active) in [4]; 4.32 µM (active) in experiment [5]; 18.7 µM (active) in experiment [6]. Further, the Potency in experiment [7] is 4.85 µM (active); in experiment [8], 14.8 µM (active); in experiment [9] it was 14.8 µM (active); in experiment [11] it was 18.7 µM (active); in experiment [12], 3.72 µM (active). The Potency entry in experiment [10] was “inactive”.
